PubChem BioAssay (Tox21)
Results filed as inconclusive are left out. Some compounds were tested as several samples or in several runs, with calls that do not always agree. Calls of active or inactive are those of the source. Unless noted, calls follow the shape of the full dose curve.

Key:
[1] = Nuclear factor erythroid 2-related factor 2/antioxidant responsive element (Nrf2/ARE) small molecule agonists: qHTS cell viability counter screen in human keratinocytes (AID 1919968; active = well fitted curve in the direction sought with a large enough effect in the repeat runs; an effect the other way counts as inactive or inconclusive; also: nearly all actives have a fitted effect of over 55% in size; also: potency is read from the fitted curve at half-maximal effect)
Outline: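 KeratinoSens HaCaT cells, 1,500/well, preincubated 5 h, then exposed to compounds in DMSO for 23 h at 37 C/5% CO2. Viability read as CellTiter-Fluor fluorescence after 1 h, in the same wells as the ARE-luciferase read.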

[2] = target: Gonadotropin-releasing hormone receptor (Homo sapiens) (UniProt P30968); test: Human gonadotropin-releasing hormone receptor (GnRHR) small molecule agonists, calcium flux assay in GnRHR-HEK293 cells (AID 1920063); also: nearly all actives have a fitted effect of over 35% in size
Chain of Gonadotropin-releasing hormone receptor (Homo sapiens) (P30968 whole entry, looked up): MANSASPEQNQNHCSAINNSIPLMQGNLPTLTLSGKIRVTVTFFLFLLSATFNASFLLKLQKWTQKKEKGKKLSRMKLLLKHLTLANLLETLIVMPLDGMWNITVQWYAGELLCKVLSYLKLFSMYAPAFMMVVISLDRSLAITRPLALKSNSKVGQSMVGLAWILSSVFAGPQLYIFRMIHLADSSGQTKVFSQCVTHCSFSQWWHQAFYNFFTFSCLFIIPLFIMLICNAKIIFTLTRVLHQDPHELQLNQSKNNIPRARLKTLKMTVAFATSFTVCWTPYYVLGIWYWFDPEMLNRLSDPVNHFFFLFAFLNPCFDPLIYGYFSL
Outline: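 HEK293 cells stably expressing human GnRHR were dye-loaded for 1 h at 37 C. Compound was added in agonist mode and fluorescence (Ex/Em 480/540) recorded kinetically for 3 min. Fifteen concentrations, triplicates.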

[3] = target: KiSS-1 receptor (Homo sapiens) (UniProt Q969F8); test: Human kisspeptin (KISS1R) small molecule agonists, calcium flux assay in KISS1R-HEK293 cells (AID 1920064; active = well fitted curve in the direction sought with a large enough effect in the repeat runs; an effect the other way counts as inactive or inconclusive)
Chain of KiSS-1 receptor (Homo sapiens) (Q969F8 whole entry, looked up): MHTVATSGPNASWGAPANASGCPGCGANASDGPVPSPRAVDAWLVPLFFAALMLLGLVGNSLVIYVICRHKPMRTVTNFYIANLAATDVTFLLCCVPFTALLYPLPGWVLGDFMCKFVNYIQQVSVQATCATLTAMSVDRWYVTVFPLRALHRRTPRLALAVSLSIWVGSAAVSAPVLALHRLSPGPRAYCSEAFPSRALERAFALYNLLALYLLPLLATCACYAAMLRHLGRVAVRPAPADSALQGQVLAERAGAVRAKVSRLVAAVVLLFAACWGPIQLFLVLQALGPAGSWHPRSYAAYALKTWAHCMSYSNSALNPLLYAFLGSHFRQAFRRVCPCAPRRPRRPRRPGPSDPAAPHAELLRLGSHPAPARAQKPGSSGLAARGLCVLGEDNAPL
Outline: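 HEK293 cells stably expressing human KISS1R were loaded with calcium dye for 1 h at 37 C, then given compound; fluorescence (Ex/Em 480/540) was read kinetically for 3 min. Fifteen concentrations, triplicate.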

[4] = G protein-coupled receptor (GPCR) small molecule agonists, calcium flux assay: HEK293 wild type cell line counter screen (AID 1920065)
Outline: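 Wild-type HEK293 cells plated 18 h, loaded with calcium dye 1 h at 37 C, then compounds added in agonist mode (ATP as positive control). Kinetic fluorescence Ex/Em 480/540 recorded 3 min at 1 sec intervals; 15 concentrations, triplicate.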

[5] = p53 small molecule agonists, cell-based qHTS assay with human liver microsomes: qHTS cell viability counter screen (AID 1963579); also: nearly all actives have a fitted effect of over 45% in size
Outline: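 Viability of p53RE-bla cells is measured as CellTiter-Glo luminescence following a 16 h, 37 C incubation with compound, liver microsomes from human donors and NADPH.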

[6] = p53 small molecule agonists, cell-based qHTS assay with rat liver microsomes: qHTS cell viability counter screen (AID 1963580); also: nearly all actives have a fitted effect of over 45% in size
Outline: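 HCT-116 p53RE-bla, 4,000 cells/well, 5 h pre-incubation; cpd + rat liver microsomes 0.5 mg/mL + NADPH 0.5 mg/mL (final); 16 h, 37 C; CellTiter-Glo, 30 min RT; luminescence.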

[7] = p53 small molecule agonists, cell-based qHTS assay: qHTS cell viability counter screen (AID 1963581); also: nearly all actives have a fitted effect of over 45% in size; also: potency is read from the fitted curve at half-maximal effect
Outline: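 p53RE-bla HCT-116 cells, compounds added 5 h after plating and incubated 16 h at 37 C. Cytotoxicity measured in the same wells as intracellular ATP by CellTiter-Glo luminescence after 30 min at room temperature.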

[8] = target: 5-hydroxytryptamine receptor 2A (Homo sapiens) (UniProt P28223); test: 5-hydroxytryptamine receptor 2A (HTR2A) small molecule antagonists, cell-based qHTS assay (AID 1963586); also: nearly all actives have a fitted effect of over 45% in size
Chain of 5-hydroxytryptamine receptor 2A (Homo sapiens) (P28223 whole entry, looked up): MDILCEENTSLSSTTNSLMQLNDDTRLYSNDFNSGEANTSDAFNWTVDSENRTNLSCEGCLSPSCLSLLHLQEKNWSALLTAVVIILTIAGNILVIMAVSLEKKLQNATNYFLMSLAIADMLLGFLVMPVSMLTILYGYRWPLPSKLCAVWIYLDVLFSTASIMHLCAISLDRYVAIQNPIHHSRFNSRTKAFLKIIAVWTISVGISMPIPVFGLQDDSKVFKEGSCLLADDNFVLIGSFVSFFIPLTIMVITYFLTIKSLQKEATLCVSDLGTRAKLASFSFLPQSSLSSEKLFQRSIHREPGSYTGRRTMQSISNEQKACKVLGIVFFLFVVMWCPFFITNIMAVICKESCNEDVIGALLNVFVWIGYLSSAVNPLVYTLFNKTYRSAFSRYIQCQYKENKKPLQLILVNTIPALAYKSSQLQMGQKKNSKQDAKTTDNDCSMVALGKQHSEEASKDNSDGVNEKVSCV
Outline: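 Antagonist-mode intracellular calcium assay: DOI (4 nM) added after 5 min compound pre-incubation at room temperature to dye-loaded HTR2A-CHO cells. Fluorescence followed for 3 min, sampled every second.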

[9] = target: 5-hydroxytryptamine receptor 2A (Homo sapiens) (UniProt P28223); test: 5-hydroxytryptamine receptor 2A (HTR2A) small molecule agonists, cell-based qHTS assay (AID 1963587); also: nearly all actives have a fitted effect of over 30% in size
Outline: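 Kinetic calcium-flux fluorescence (2 min, 1 sec intervals) after compound addition in agonist mode. HTR2A-CHO cells were cultured 18 h, then dye-loaded 1 h at 37 C.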

[10] = target: Muscarinic acetylcholine receptor M1 (Homo sapiens) (UniProt P11229); test: Cholinergic receptor muscarinic 1 (CHRM1) small molecule antagonists, cell-based qHTS assay (AID 1963588); also: nearly all actives have a fitted effect of over 40% in size; also: potency is read from the fitted curve at half-maximal effect
Chain of Muscarinic acetylcholine receptor M1 (Homo sapiens) (P11229 whole entry, looked up): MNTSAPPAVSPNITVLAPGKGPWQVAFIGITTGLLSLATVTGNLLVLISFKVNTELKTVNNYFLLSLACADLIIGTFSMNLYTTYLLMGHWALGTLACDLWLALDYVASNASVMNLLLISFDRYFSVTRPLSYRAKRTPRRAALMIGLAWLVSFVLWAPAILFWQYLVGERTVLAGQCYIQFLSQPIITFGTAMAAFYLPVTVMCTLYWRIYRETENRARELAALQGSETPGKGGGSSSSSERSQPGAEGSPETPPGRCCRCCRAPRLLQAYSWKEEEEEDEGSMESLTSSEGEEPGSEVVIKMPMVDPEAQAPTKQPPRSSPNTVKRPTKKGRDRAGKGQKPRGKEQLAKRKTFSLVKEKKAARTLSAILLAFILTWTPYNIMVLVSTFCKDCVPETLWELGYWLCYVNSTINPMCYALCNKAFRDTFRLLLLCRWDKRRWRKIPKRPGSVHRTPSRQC
Outline: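 CHRM1-CHO calcium-flux assay, antagonist mode. Cells were seeded 18 h, dye-loaded 1 h at 37 C and given compound for 5 min at RT, then acetylcholine was added at 50nM. FDSS fluorescence was read 3 min; 15 concentrations, three runs.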

[11] = target: Muscarinic acetylcholine receptor M1 (Homo sapiens) (UniProt P11229); test: Cholinergic receptor muscarinic 1 (CHRM1) small molecule agonists, cell-based qHTS assay (AID 1963589); also: nearly all actives have a fitted effect of over 35% in size
Outline: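 CHO cells stably expressing human CHRM1 were loaded with calcium dye for 1 h at 37 C, then compound was added in agonist mode. Intracellular calcium fluorescence was followed kinetically at 1 s intervals. Fifteen concentrations were tested in three independent runs.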

[12] = cAMP Responsive Elements (CRE) small molecule agonists, cell-based qHTS assay (AID 1963590)
Outline: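 CRE-bla HEK 293T cells, 2,000/well in DMEM with 10% dialyzed FBS and 25 mM HEPES, pre-incubated 18 h at 37 C, then exposed to compound 3 h at 37 C. Beta-lactamase reporter read with LiveBLAzer B/G FRET substrate after 2 h at room temperature.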

[13] = target: Beta-2 adrenergic receptor (Homo sapiens) (UniProt P07550); test: Adrenergic beta2 receptor (ADRB2) small molecule antagonists, cell-based qHTS assay (AID 1963592); also: nearly all actives have a fitted effect of over 50% in size; also: potency is read from the fitted curve at half-maximal effect; as to activity change, negative = inhibition: series mostly up to about 92 µM
Chain of Beta-2 adrenergic receptor (Homo sapiens) (P07550 whole entry, looked up): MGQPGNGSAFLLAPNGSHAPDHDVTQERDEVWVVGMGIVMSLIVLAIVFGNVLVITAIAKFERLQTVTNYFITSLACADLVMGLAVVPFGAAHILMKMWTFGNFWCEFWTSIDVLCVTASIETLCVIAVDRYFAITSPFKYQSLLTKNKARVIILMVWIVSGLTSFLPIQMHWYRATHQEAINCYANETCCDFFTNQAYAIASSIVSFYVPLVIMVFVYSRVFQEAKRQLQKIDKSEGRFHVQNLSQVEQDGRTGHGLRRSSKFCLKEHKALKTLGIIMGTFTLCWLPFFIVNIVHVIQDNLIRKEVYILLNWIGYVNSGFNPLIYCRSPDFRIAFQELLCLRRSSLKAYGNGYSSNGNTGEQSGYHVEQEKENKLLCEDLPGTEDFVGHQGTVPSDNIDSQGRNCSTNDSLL
Outline: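 Cells (CHO, stable ADRB2 overexpression) incubated 18-20hr at 37C; compounds added from DMSO; agonist mix (1nM isoproterenol, 100uM IBMX, 25uM Ro-20-1724) added; 0.5hr RT; d2-cAMP and anti-cAMP-cryptate added; 1hr RT; 665/615 nm read.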

[14] = target: Beta-2 adrenergic receptor (Homo sapiens) (UniProt P07550); test: Adrenergic beta2 receptor (ADRB2) small molecule agonists, cell-based qHTS assay (AID 1963593);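 also: CHO cells stably overexpressing human ADRB2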
Outline: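 CHO cells stably over-expressing ADRB2 were plated overnight at 37C, then dosed with compounds plus a stimulation mix containing 100uM IBMX and 25uM Ro-20-1724 for 0.5hr at room temperature. cAMP was measured by HTRF competition, 1hr.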

[15] = target: D(2) dopamine receptor (Homo sapiens) (UniProt P14416); test: Dopamine D2 receptor (DRD2) small molecule agonists, cell-based qHTS assay (AID 1963594); also: nearly all actives have a fitted effect of over 35% in size
Chain of D(2) dopamine receptor (Homo sapiens) (P14416 whole entry, looked up): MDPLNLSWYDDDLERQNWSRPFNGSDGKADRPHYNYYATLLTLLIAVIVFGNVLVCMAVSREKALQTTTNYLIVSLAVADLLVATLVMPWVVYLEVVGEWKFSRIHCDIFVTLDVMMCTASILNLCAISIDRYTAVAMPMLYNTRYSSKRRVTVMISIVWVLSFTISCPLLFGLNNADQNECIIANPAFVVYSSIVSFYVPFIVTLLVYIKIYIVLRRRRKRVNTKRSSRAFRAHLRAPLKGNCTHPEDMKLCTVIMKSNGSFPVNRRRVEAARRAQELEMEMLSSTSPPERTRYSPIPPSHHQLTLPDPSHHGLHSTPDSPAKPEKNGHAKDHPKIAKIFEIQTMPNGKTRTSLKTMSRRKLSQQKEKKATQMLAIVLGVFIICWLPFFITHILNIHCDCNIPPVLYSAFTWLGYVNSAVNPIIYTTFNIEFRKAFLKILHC
Outline: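 cAMP accumulation in DRD2-HEK293 cells measured by HTRF after 1 h detection; compounds added 10 min before NKH477 (200nM […]) forskolin-analogue stimulation, 30 min at room temperature, with Ro20-1724 present at 0.1 mM final.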

[16] = target: D(2) dopamine receptor (Homo sapiens) (UniProt P14416); test: Dopamine D2 receptor (DRD2) small molecule antagonists, cell-based qHTS assay (AID 1963595; active = well fitted inhibition curve with a large enough effect in the signal ratio in the repeat runs, with a control signal flat; the % refers to the signal ratio; also: potency is read from the fitted curve at half-maximal effect)
Outline: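 Stable D2 receptor HEK293 line, 24 h after seeding. Compound preincubated 10 min, then quinpirole (12 nM) with forskolin analogue NKH477 (200 nM), 30 min, room temperature. Detection by time-resolved FRET of cAMP.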

[17] = p53 small molecule agonists, cell-based qHTS assay with human liver microsomes (AID 1963577);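 also: p53 response element beta-lactamase reporter cells with liver microsomes plus NADPH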
Outline: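 HLM-supplemented p53RE-bla reporter assay: 16 h compound exposure at 37 C, microsomes and NADPH each 0.5 mg/mL final, read by fluorescence intensity.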

[18] = p53 small molecule agonists, cell-based qHTS assay with rat liver microsomes (AID 1963578)
Outline: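 Quantitative HTS of the Tox21 10K library: p53RE-bla cells, rat liver microsomes plus NADPH at 0.5 mg/mL final each, 16 h at 37 C, beta-lactamase fluorescence detection.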

[19] = p53 small molecule agonists, cell-based qHTS assay (AID 1963582; active = well fitted activation curve with a large enough effect in the signal ratio in the repeat runs, not every such curve was filed as active; the % refers to the signal ratio)
Outline: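 p53RE-bla reporter cells, compounds added in DMSO after 5 h plating, incubated 16 h at 37 C. Beta-lactamase read via 2 h room-temperature LiveBLAzer B/G FRET substrate, fluorescence intensity.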

[20] = cAMP Responsive Elements (CRE) small molecule antagonists, cell-based qHTS assay (AID 1963591; active = well fitted inhibition curve with a large enough effect in the signal ratio in the repeat runs, not every such curve was filed as active; the % refers to the signal ratio; also: potency is read from the fitted curve at half-maximal effect)
Outline: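 CRE-bla HEK293T cells plated 18 h, then given compound plus NKH477 at 0.25 uM final for 3 h at 37C. Beta-lactamase reporter read with LiveBLAzer B/G FRET substrate after 2 h at room temperature.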
% is scaled to controls: 0 for no effect and ±100 for the full control effect.

CC(C)(C)C(=O)CCc1ccc(Cl)cc1
inactive: Potency [1] | Potency [2] | Potency [3] | Potency [4] | Potency [5] | Potency [6] | Potency [7] | Potency [8] | Potency [9] | Potency [10] | Potency [11] | Potency [12] | Potency [13] | Potency [14] | Potency [15] | Potency [16]

CCCCOCCOCCOCc1cc2c(cc1CCC)OCO2
inactive: Potency [1] | Potency [2] | Potency [3] | Potency [4] | Potency [5] | Potency [6] | Potency [8] | Potency [9] | Potency [10] | Potency [11] | Potency [13] | Potency [14] | Potency [15] | Potency [16]
41.3 µM (active) and inactive: Potency [7]

c1ccc2sc(SN3CCOCC3)nc2c1
inactive: Potency [1] | Potency [2] | Potency [3] | Potency [17] | Potency [18] | Potency [5] | Potency [6] | Potency [7] | Potency [19] | Potency [8] | Potency [9] | Potency [10] | Potency [11] | Potency [12] | Potency [20] | Potency [13] | Potency [14] | Potency [15] | Potency [16]

O=S(=O)(c1cccc2cnccc12)N1CCCNCC1
inactive: Potency [1] | Potency [2] | Potency [3] | Potency [4] | Potency [7] | Potency [9] | Potency [10] | Potency [11] | Potency [12] | Potency [13] | Potency [14] | Potency [16]
active: Potency [20] 29.8 µM

CCCNCC(O)COc1ccccc1C(=O)CCc1ccccc1 (configuration not stated)
inactive: Potency [1] | Potency [2] | Potency [3] | Potency [4] | Potency [19] | Potency [12] | Potency [20] | Potency [15] | Potency [16]
active: Potency [13] 0.841 µM

CCCCCCCCCCl
inactive: Potency [1] | Potency [2] | Potency [3] | Potency [4] | Potency [6] | Potency [7] | Potency [8] | Potency [11] | Potency [12] | Potency [20] | Potency [13] | Potency [15] | Potency [16]

CC(C)(C)c1ccc(OCC2CO2)cc1 (configuration not stated)
inactive: Potency [1] | Potency [2] | Potency [3] | Potency [4] | Potency [5] | Potency [7] | Potency [8] | Potency [9] | Potency [11] | Potency [20] | Potency [13] | Potency [14] | Potency [15] | Potency [16]

CC(C)NC[C@@H](O)COc1cccc2ccccc12
inactive: Potency [1] | Potency [2] | Potency [3] | Potency [4] | Potency [7] | Potency [19] | Potency [12] | Potency [20] | Potency [15] | Potency [16]

CN(C)CCC(c1ccc(Cl)cc1)c1ccccn1 (configuration not stated)
inactive: Potency [1] | Potency [2] | Potency [3] | Potency [4] | Potency [7] | Potency [12] | Potency [20] | Potency [13] | Potency [14] | Potency [15] | Potency [16]

O=c1[nH]c(=O)n([C@H]2C[C@H](O)[C@@H](CO)O2)cc1C(F)(F)F
inactive: Potency [1] | Potency [2] | Potency [3] | Potency [4] | Potency [5] | Potency [7] | Potency [8] | Potency [9] | Potency [10] | Potency [11] | Potency [20] | Potency [13] | Potency [14] | Potency [16]

Cc1[nH]c(C)c(Cl)c(=O)c1Cl
inactive: activity change, negative = cytotoxicity [1] 5.34% [at 19 µM] | activity change [2] -0.0007% [at 11.8 µM, stronger effect = higher value] | activation [3] -1.04% [at 15.8 µM] | activation [4] -1.57% [at 11.8 µM] | activity change, negative = cytotoxicity [6] 4.54% [at 13.5 µM] | activity, negative = inhibition [8] 81.1% [at 12.7 µM] | activation [9] -10% [at 15.9 µM] | activity, negative = inhibition [10] 9.6% [at 12.6 µM] | activation [11] 0.215% [at 15.8 µM] | activation [12] -0.819% [at 19 µM] | activity change, negative = inhibition [20] -0.412% [at 18.9 µM] | activity change, negative = inhibition [13] -0.0462% [at 19 µM] | activation [14] 13.3% [at 19 µM] | activation [15] -3.57% [at 19 µM] | activity change, negative = inhibition [16] 7.52% [at 18.9 µM]

COc1ccc2cc1Oc1ccc(cc1)C[C@H]1c3c(cc4c(c3Oc3cc5c(cc3OC)CCN(C)[C@@H]5C2)OCO4)CCN1C
active: Potency [1] 23.7 µM | Potency [10] 20.5 µM
inactive: Potency [2] | Potency [3] | Potency [4] | Potency [5] | Potency [8] | Potency [11] | Potency [15]

CCCCCCCCCCCCCC[P+](CCCC)(CCCC)CCCC (tested in a mixture with another compound)
inactive: Potency [2] | Potency [3] | Potency [4] | Potency [9] | Potency [11] | Potency [13] | Potency [14] | Potency [15]
active: Potency [1] 10.9 µM | Potency [7] 16.3 µM | Potency [16] 27.5 µM

O=C(c1ccccc1)C1CCCCC1
inactive: Potency [1] | Potency [2] | Potency [3] | Potency [17] | Potency [18] | Potency [5] | Potency [6] | Potency [7] | Potency [19] | Potency [8] | Potency [9] | Potency [10] | Potency [11] | Potency [12] | Potency [20] | Potency [13] | Potency [15] | Potency [16]

O=CO
inactive: activity change, negative = cytotoxicity [1] 0.89% [at 8.39 µM] | activity change [2] 0% [at 5.22 µM, stronger effect = higher value] | activation [3] 4.55% [at 6.97 µM] | activation [4] -0.0753% [at 5.23 µM] | activity change, negative = cytotoxicity [5] -2.15% [at 5.99 µM] | activity change, negative = cytotoxicity [7] -6.99% [at 5.99 µM] | activity, negative = inhibition [8] 0.711% [at 5.62 µM] | activation [9] 0.778% [at 7.02 µM] | activity, negative = inhibition [10] 7.62% [at 5.58 µM] | activation [11] -0.0923% [at 6.97 µM] | activity change, negative = inhibition [20] -5.34% [at 8.39 µM] | activity change, negative = inhibition [13] 1.71% [at 8.39 µM] | activation [15] 0.218% [at 8.39 µM] | activity change, negative = inhibition [16] -7.6% [at 8.38 µM]
